Read-out in test [1]: Interleukin-1 alpha (IL1a), IL1A (gene 3552)
Put plainly: BSK_KF3CT_IL1a: BioMAP Diversity Plus: KF3CT Assay for Interleukin-1 alpha (IL1a) Biomarker Activity (AID 2283070). Conditions: primary human keratinocytes with fibroblasts; actives raise or lower the signal. The method in brief:
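Chemicals were dosed onto co-cultured human keratinocytes and foreskin fibroblasts, IL-1a was quantified by ELISA at 24 h, and activity was fitted in both directions relative to DMSO controls.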

Read-out in test [2]: TIMP metallopeptidase inhibitor 2 (TIMP2), TIMP2 (gene 7077)
The experiment in a line: BSK_KF3CT_TIMP2: BioMAP Diversity Plus: KF3CT Assay for TIMP metallopeptidase inhibitor 2 (TIMP2) Biomarker Activity (AID 2283071). To be noted: primary human keratinocytes with fibroblasts; actives raise or lower the signal. Put shortly: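 Cells: human keratinocytes co-cultured with foreskin fibroblasts. Treat with chemical, 24 h. Measure TIMP-2 by ELISA; fit curves bidirectionally vs DMSO baseline.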

Read-out in test [3]: Transforming growth factor beta 1 (TGFb1), TGFB1 (gene 7040)
The experiment in a line: BSK_KF3CT_TGFb1: BioMAP Diversity Plus: KF3CT Assay for Transforming growth factor beta 1 (TGFb1) Biomarker Activity (AID 2283072). To be noted: primary human keratinocytes with fibroblasts; actives raise or lower the signal. The method in brief: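 Primary human skin cells (keratinocytes, foreskin fibroblasts) were co-cultured, exposed to test chemical and sampled at 24 h. TGF-b1 levels were measured by ELISA and fitted bidirectionally relative to DMSO.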

Read-out in test [4]: Matrix Metallopeptidase 9 (MMP9), MMP9 (gene 4318)
Put plainly: BSK_KF3CT_MMP9: BioMAP Diversity Plus: KF3CT Assay for Matrix Metallopeptidase 9 (MMP9) Biomarker Activity (AID 2283074).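 For AC50: MMP9 protein level quantified by ELISA in the co-culture.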 To be noted: primary human keratinocytes with fibroblasts; actives raise or lower the signal. The method in brief:
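Human keratinocyte/foreskin fibroblast co-culture; compound added; 24 h; MMP-9 by ELISA; bidirectional fit vs DMSO baseline.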

Read-out in test [5]: urokinase plasminogen activator (uPA), PLAU (gene 5328)
The experiment in a line: BSK_KF3CT_uPA: BioMAP Diversity Plus: KF3CT Assay for urokinase plasminogen activator (uPA) Biomarker Activity (AID 2283075). Conditions: primary human keratinocytes with fibroblasts; actives raise or lower the signal. Put shortly:
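ELISA readout of uPA, analyzed for signal gain or loss relative to DMSO, from a human primary keratinocyte–foreskin fibroblast co-culture measured 24 h after chemical treatment.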

Read-out in test [6]: CD40, CD40 (gene 958)
Put plainly: BSK_LPS_CD40: BioMAP Diversity Plus: LPS Assay for CD40 Biomarker Activity (AID 2283076). To be noted: primary human HUVEC with PBMC; actives raise or lower the signal. Put shortly:
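Cells were dosed, incubated 24 h, then assayed for CD40 by ELISA. Gain or loss of signal was analysed relative to DMSO controls. The culture paired human umbilical vein endothelium with peripheral blood mononuclear cells.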

Read-out in test [7]: E-selectin (Homo sapiens) (UniProt P16581)
The experiment in a line: BSK_LPS_Eselectin: BioMAP Diversity Plus: LPS Assay for Eselectin Biomarker Activity (AID 2283077). To be noted: primary human HUVEC with PBMC; actives raise or lower the signal. The method in brief:
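Primary human vascular co-culture (endothelium plus PBMC) was dosed with chemical, then E-selectin quantified by ELISA at 24 h. Endpoint values derive from bidirectional curve fitting relative to DMSO.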

Read-out in test [8]: Interleukin-8 (IL8), CXCL8 (gene 3576)
Put plainly: BSK_LPS_IL8: BioMAP Diversity Plus: LPS Assay for Interleukin-8 (IL8) Biomarker Activity (AID 2283078). To be noted: primary human HUVEC with PBMC; actives raise or lower the signal. Put shortly: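 Readout is IL-8 by ELISA, taken 24 h after compounds were added to LPS-stimulated endothelial/PBMC co-cultures. Both increases and decreases relative to DMSO control were scored through bidirectional fitting.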

A short description of test [9]: BSK_LPS_SRB: Viability Assessment in the BioMAP Diversity Plus: LPS Assay (AID 2283079).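 Note: total protein by sulforhodamine B absorbance as a cytotoxicity measure; measured one day after compound addition; fitted in both directions against DMSO so loss or gain of signal counts.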 To be noted: primary human HUVEC with PBMC. The method in brief:
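Readout is SRB absorbance at 560 nm (0.1% stain, TCA-fixed parallel cultures) as a total-protein cytotoxicity measure. Cells: primary human umbilical vein endothelium plus peripheral blood mononuclear cells, 24 h after chemical exposure; DMSO served as baseline.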

Read-out in test [10]: Interleukin-1 alpha (IL1a), IL1A (gene 3552)
The experiment in a line: BSK_LPS_IL1a: BioMAP Diversity Plus: LPS Assay for Interleukin-1 alpha (IL1a) Biomarker Activity (AID 2283080). Conditions: primary human HUVEC with PBMC; actives raise or lower the signal. The method in brief:
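ELISA read-out of IL-1 alpha from a human primary vascular co-culture (endothelium plus PBMC) under LPS, sampled 24 hours post-dosing. Activity was fitted in both directions relative to DMSO controls.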

Read-out in test [11]: Monocyte Chemoattractant Protein-1 (MCP1), CCL2 (gene 6347)
The experiment in a line: BSK_LPS_MCP1: BioMAP Diversity Plus: LPS Assay for Monocyte Chemoattractant Protein-1 (MCP1) Biomarker Activity (AID 2283081).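 For AC50: secreted MCP-1 protein quantified by ELISA in culture supernatant.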 Conditions: primary human HUVEC with PBMC; actives raise or lower the signal. Put shortly: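 Human endothelial–PBMC co-cultures were dosed with chemical, then LPS-driven MCP-1 levels were quantified by ELISA at 24 h. Activity in either direction was fitted versus DMSO negative control.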

Test [12] is described as follows: BSK_LPS_PGE2: BioMAP Diversity Plus: LPS Assay for Prostaglandin E2 (PGE2) Biomarker Activity (AID 2283082). To be noted: primary human HUVEC with PBMC; actives raise or lower the signal. The method in brief: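 LPS-activated HUVEC/PBMC co-culture; cmpd dosed, 24 h; PGE2 by ELISA; bidirectional fit vs DMSO; SRB (0.1%, TCA-fixed, 560 nm) in parallel plates for overt cytotox.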

Read-out in test [13]: Macrophage colony-stimulating factor (MCSF), CSF1 (gene 1435)
Put plainly: BSK_LPS_MCSF: BioMAP Diversity Plus: LPS Assay for Macrophage colony-stimulating factor (MCSF) Biomarker Activity (AID 2283083). Conditions: primary human HUVEC with PBMC; actives raise or lower the signal. The method in brief: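 ELISA readout of M-CSF after 24 h compound exposure in a human endothelial/PBMC co-culture. Activity, in either direction, is fitted relative to DMSO vehicle.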

Read-out in test [14]: Tissue Factor, F3 (gene 2152)
Put plainly: BSK_LPS_TissueFactor: BioMAP Diversity Plus: LPS Assay for Tissue Factor Biomarker Activity (AID 2283084). To be noted: primary human HUVEC with PBMC; actives raise or lower the signal. The method in brief:
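ELISA signal for cell-surface Tissue Factor (CD142) was read 24 h after compound dosing of an LPS-stimulated human endothelial–PBMC primary co-culture. Gain or loss of signal was scored relative to DMSO.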

Read-out in test [15]: Tumor necrosis factor (Homo sapiens) (UniProt P01375)
The experiment in a line: BSK_LPS_TNFa: BioMAP Diversity Plus: LPS Assay for Tumour Necrosis Factor alpha (TNFa) Biomarker Activity (AID 2283085). Conditions: primary human HUVEC with PBMC; actives raise or lower the signal. Put shortly:
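Read-out is ELISA of TNFa in primary human endothelial cell–PBMC co-cultures at 24 h after compound. Activity in either direction was fitted against DMSO.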

Read-out in test [16]: Vascular cell adhesion molecule 1 (VCAM1), VCAM1 (gene 7412)
The experiment in a line: BSK_LPS_VCAM1: BioMAP Diversity Plus: LPS Assay for Vascular cell adhesion molecule 1 (VCAM1) Biomarker Activity (AID 2283086). To be noted: primary human HUVEC with PBMC; actives raise or lower the signal. Put shortly: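 HUVEC + PBMC co-culture, LPS system; compound 24 h; VCAM-1 by ELISA; bidirectional fit vs DMSO control; parallel SRB (0.1%, TCA-fixed, 560 nm) for cytotoxicity.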

Read-out in the next test: CD38, CD38 (gene 952)
The experiment in a line: BSK_SAg_CD38: BioMAP Diversity Plus: SAg Assay for CD38 Biomarker Activity (AID 2283087). To be noted: primary human HUVEC with PBMC; actives raise or lower the signal. Put shortly:
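Human HUVEC plus PBMC co-culture stimulated with superantigen; CD38 measured by ELISA 24 h after chemical dosing. Fluorescence read-out, bidirectional fit against DMSO; cytotoxicity tracked in parallel by SRB and Alamar Blue.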

Read-out in test [17]: CD40, CD40 (gene 958)
The experiment in a line: BSK_SAg_CD40: BioMAP Diversity Plus: SAg Assay for CD40 Biomarker Activity (AID 2283088). Conditions: primary human HUVEC with PBMC; actives raise or lower the signal. Put shortly:
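Compounds were dosed onto a human primary endothelial–PBMC co-culture, and after 24 h CD40 was quantified by ELISA using a fluorescence signal. Activity in either direction was fitted relative to DMSO.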

Read-out in a further test: CD69, CD69 (gene 969)
Put plainly: BSK_SAg_CD69: BioMAP Diversity Plus: SAg Assay for CD69 Biomarker Activity (AID 2283089).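 For AC50: cell surface CD69 protein quantified by ELISA with fluorescence detection.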 To be noted: primary human HUVEC with PBMC; actives raise or lower the signal. The method in brief:
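Endothelial/PBMC co-culture; chemical added; 24 h incubation; CD69 ELISA with fluorescence detection; bidirectional fit vs DMSO.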

Read-out in test [18]: C-C motif chemokine 2 (Homo sapiens) (UniProt P13500)
Put plainly: BSK_KF3CT_MCP1: BioMAP Diversity Plus: KF3CT Assay for Monocyte Chemoattractant Protein 1 (MCP1/CCL2) Biomarker Activity (AID 2283073). Conditions: primary human keratinocytes with fibroblasts; actives raise or lower the signal. Put shortly:
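ELISA readout of MCP-1 after 24 h chemical dosing of a human skin primary co-culture of keratinocytes and foreskin fibroblasts. Activity was fitted in both directions against DMSO.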

The text below walks through data of PubChem BioAssay (EPA / NIEHS).

Active and inactive are the calls of the source. Rule for the calls: active = hit-call score of the fitted dose curve at least 0.9, where 1 is the maximum; inactive = score below 0.9.

Chain of Tumor necrosis factor (Homo sapiens) (P01375 whole entry, looked up): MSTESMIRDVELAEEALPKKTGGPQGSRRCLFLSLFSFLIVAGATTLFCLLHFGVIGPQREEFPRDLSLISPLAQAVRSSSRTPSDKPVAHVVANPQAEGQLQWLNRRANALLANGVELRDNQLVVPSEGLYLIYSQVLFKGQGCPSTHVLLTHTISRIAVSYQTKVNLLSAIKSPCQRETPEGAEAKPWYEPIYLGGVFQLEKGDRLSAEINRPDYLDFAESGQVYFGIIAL
Chain of E-selectin (Homo sapiens) (P16581 whole entry, looked up): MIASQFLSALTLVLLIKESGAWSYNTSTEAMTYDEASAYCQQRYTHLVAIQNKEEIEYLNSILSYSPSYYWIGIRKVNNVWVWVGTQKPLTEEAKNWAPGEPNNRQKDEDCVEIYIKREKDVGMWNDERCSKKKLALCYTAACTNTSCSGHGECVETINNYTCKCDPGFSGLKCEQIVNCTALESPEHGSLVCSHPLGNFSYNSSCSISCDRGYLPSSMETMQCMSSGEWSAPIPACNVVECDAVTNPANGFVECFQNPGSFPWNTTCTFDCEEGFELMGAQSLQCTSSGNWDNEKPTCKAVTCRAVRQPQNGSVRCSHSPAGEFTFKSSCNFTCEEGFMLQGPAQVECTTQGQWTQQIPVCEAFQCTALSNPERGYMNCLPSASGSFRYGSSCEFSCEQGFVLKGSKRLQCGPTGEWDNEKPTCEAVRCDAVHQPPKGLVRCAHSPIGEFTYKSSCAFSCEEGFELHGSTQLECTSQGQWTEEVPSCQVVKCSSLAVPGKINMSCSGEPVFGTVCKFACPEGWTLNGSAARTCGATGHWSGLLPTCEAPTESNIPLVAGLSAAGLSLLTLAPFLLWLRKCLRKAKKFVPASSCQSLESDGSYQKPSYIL

As for `CCOC(C=C(C)CCC=C(C)C)OCC`, the AC50 (in general, the concentration at which the activity in the assay is half-maximal) in [1] is 26 µM (active); in test [2], 31.2 µM (active); in test [3] it was 3.97 µM (active); in test [4] it was 20 µM (active); in test [5], 3.97 µM (active); in the test with CD40, CD40 (gene 958) [6] it was 30 µM (active). Further, the AC50 was 35 µM (active) in test [7]; 31.9 µM (active) in test [9]; 32.9 µM (active) in test [10]; 20 µM (active) in test [11]; 33.1 µM (active) in [13]; 30.5 µM (active) in test [14]. Further, the AC50 in test [16] is 31.7 µM (active); with CD40, CD40 (gene 958) [17], 3.97 µM (active). Further, the outcome is “inactive” in test [8]; “inactive” in test [12]; “inactive” in test [15]; “inactive” with CD38, CD38 (gene 952); “inactive” with CD69, CD69 (gene 969).

`O=C=Nc1cccc2c(N=C=O)cccc12`: the result in [1], in test [2], in [3], in test [18], in test [4] and in test [5] was inactive. Further, the outcome is “inactive” with CD40, CD40 (gene 958) [6]; “inactive” in test [7]; “inactive” in test [8]; “inactive” in test [9]; “inactive” in test [10]; “inactive” in test [11]. Further, the outcome in [12] is “inactive”; in test [13] it was “inactive”; in test [14], “inactive”; in test [15], “inactive”; in [16] it was “inactive”; in the test with CD38, CD38 (gene 952), “inactive”. The outcome with CD40, CD40 (gene 958) [17] was “inactive”; with CD69, CD69 (gene 969), “inactive”.

`Cc1ccc(S(=O)(=O)C(I)I)cc1`: the AC50 is 2.47 µM (active) in [1]; 2.35 µM (active) in test [2]; 2.71 µM (active) in [18]; 5.24 µM (active) in [4]; 6.22 µM (active) in [5]; 2.38 µM (active) with CD40, CD40 (gene 958) [6]. Moreover, the AC50 in test [7] is 3.3 µM (active); in test [8], 4.27 µM (active); in [9], 5.31 µM (active); in [10], 1.92 µM (active); in test [11], 3.77 µM (active); in [13], 2.3 µM (active). Further, the half-maximal activity concentration (AC50) in [14] is 3.07 µM (active); in test [16] it was 3.03 µM (active); with CD38, CD38 (gene 952), 2.99 µM (active); with CD40, CD40 (gene 958) [17], 2.98 µM (active); in the test with CD69, CD69 (gene 969) it was 3.25 µM (active). The result in test [3], in test [12] and in test [15] was inactive.
